# Screens (PubChem)
# A selection: hits, their analogues and other compounds. The true share with any hit is near 0.85%.
# CtBP-E1A blk: qHTS Assay for Inhibitors of the CtBP/E1A Interaction. CtBP / adenovirus E1A interaction (AlphaScreen). AlphaScreen GST-E1A/His-CtBP binding, 1536-well; stronger effect = lower value. activity change, % (test concentration not listed). hit rate 0.49% among 340,000; also: % is scaled to controls: 0 for no effect and ±100 for the full control effect
#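 In 5 uL wells, 23 nL compound meets equimolar GST-E1A and His-CtBP (5X stock 125 nM each) for 2 h, 37 °C. Beads (5X, 50 ug/mL) then 1 h, 37 °C, dark.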
# Six1-Eya2 blk: qHTS Assay for Inhibitors of the Six1/Eya2 Interaction; Homeobox protein SIX1 (Homo sapiens) + Protein phosphatase EYA2 (Homo sapiens), …; AlphaScreen GST-Six1/His-Eya2 binding, biochemical; stronger effect = lower value; hit rate 0.56% among 360,000; activity change, % (no concentration beside the values); also: % is scaled to controls: 0 for no effect and ±100 for the full control effect
#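 GST-Six1 + His-Eya2 (5X stock: 250/500 nM); Tris pH 8.0, 300 mM NaCl, 0.05% BSA, 0.02% Tween 20; GSH donor/Ni acceptor beads; 1 h 37 °C dark; AlphaScreen readout.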
# Chronic BCR inh: qHTS Assay to Find Inhibitors of Chronic Active B-Cell Receptor Signaling; ABC-DLBCL IkBa-CBG/CBR reporter, luminescence ratio, 4 h; Potency, µM (highest dose often 46.1 µM), for the others: top-dose activity change, negative = inhibition, usual class: inhibitors; hit rate 0.05% among 340,000; AID 493014, 2011; active = well fitted inhibition curve with a large enough effect in the signal ratio, with a control signal flat, not every such curve was filed as active; inconclusive = small, poorly fitted or top-dose-only effect, or effect the other way, or a change in a side signal; the % refers to the signal ratio;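 also: potency is read from the fitted curve at half-maximal effect; plate controls were basal doxycycline-induced cells for no effect and cells given 10 µM MG132 for full effect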
#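 TMD8 human ABC-DLBCL cells with doxycycline-inducible IκBα–green luciferase fusion and unfused red luciferase, in 0.5% FBS medium; compounds up to 46 uM, 4 h at 37C. Green/red luminescence ratio, filter-overlap corrected, fitted to concentration-response curves.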
# S-ASM inh: Inhibitors of Secretory Acid Sphingomyelinase (S-ASM): qHTS; Sphingomyelin phosphodiesterase (Homo sapiens), P17405; placental ASM, HMU-PC fluorogenic substrate, 60 min; Potency, µM (series often up to 57.5 µM), for inactives: at the top dose activity change, negative = inhibition, most hits filed as inhibitors; hit rate 0.006% among 340,000; AID 504937, 2011; active = well fitted inhibition curve with a large enough effect; inconclusive = small, poorly fitted or top-dose-only effect; inactive = no such curve, though single readings can be large or run the other way; also: potency is read from the fitted curve at half-maximal effect
# Target sequence (P17405 47-631 limits assumed): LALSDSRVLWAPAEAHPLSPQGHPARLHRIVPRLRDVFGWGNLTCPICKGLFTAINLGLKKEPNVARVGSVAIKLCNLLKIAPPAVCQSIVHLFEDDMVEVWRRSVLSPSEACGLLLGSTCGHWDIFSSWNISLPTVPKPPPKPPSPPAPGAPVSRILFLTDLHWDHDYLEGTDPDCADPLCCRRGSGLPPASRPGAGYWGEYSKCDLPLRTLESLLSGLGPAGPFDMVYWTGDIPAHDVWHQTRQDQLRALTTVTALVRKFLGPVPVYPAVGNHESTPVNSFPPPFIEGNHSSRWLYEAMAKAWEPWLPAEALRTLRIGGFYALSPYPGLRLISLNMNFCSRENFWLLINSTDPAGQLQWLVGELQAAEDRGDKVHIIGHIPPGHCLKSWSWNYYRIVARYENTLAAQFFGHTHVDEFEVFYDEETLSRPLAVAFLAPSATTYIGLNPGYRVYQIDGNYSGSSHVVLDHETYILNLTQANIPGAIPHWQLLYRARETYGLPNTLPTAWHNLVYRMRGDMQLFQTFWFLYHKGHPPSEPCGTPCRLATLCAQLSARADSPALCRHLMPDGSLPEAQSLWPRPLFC
#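 Human placenta-derived ASM enzyme was preincubated with compound for 10 minutes at room temperature, then given fluorogenic substrate HMU-PC0 (9 uM final) for 60 minutes at 37 °C; a pH 10 stop preceded fluorescence reading at Ex 386/Em 447 nm.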
# TSHR antagonist: Antagonists of the Thyroid Stimulating Hormone Receptor: HTS campaign. TSHR-expressing cells, TSH-stimulated cAMP HTRF, 2 h; stronger effect = lower value. Thyrotropin receptor (Homo sapiens), P16473. activity change, negative = inhibition, % at 11.5 µM. hit rate 0.2% among 330,000;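 active = activity change below a set negative limit, meaning inhibition stronger than a set level, cut at about -70% in these data; inconclusive = activity change between two set negative limits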; also: % is scaled to controls: 0 for no effect and ±100 for the full control effect
#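 Freshly harvested TSHR cells receive pin-tooled compound, then EC80 TSH at 4nM final. After 2 hours at 37 deg C, antibody in lysis buffer and cAMP-d2 are added; 30 minutes at ambient temperature precede the HTRF read.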
# The depositor's hits bear a star; i = inactive; u = inconclusive; x = not tested or not shown; [ ] = another dose, or the depositor's remark. Rule as the data show it, unless noted: active = activity change below about -65%; inconclusive = mostly about -30% to -63%; inactive = weaker than that.
SMILES,CtBP-E1A blk,Six1-Eya2 blk,Chronic BCR inh,S-ASM inh,TSHR antagonist
O=C(Nc1ccc2c(c1)N(C1CCCC1)C(=O)c1ccccc1S2)c1cccc(F)c1,x,x,-3.6%,x,x
COc1cc(C(=O)N2CCN(c3ccc(Nc4ccccc4)nn3)CC2)cc(OC)c1OC,x,x,-20.6%,x,x
COc1cc(/C=N/NC(=O)CSc2ccccn2)ccc1O,3.9,-8.0,3.6%,8.2%,5.1
COc1ccc(-c2ccc(C(=O)NCc3ccc(N(C)C)cc3)c3occc23)c(C)c1,-66.3*,-65.0*,x,x,x
CCCC(=O)NC(c1ccco1)c1cc(Cl)c2cccnc2c1O (stereo not drawn),-90.0*,-83.2*,u,-4.9%,3.9
Cc1nn2c(-c3cccc(NC(=O)c4ccco4)c3)nnc2c2ccccc12,-88.3*,-69.4*,u,-17.9%,-4.9
CCc1nnc(NC(=O)c2ccc(Cl)nc2)s1,-5.7,-0.2,u,4.6%,-11.7
O=C(COc1ccc(F)cc1Cl)Nc1nc(-c2ccccn2)cs1,x,x,-8.5%,x,-8.5
CC1C(=O)NN=C1C(=O)N/N=C\c1ccc(O)cc1O (stereo not drawn),-10.9,-92.1*,u,24.4%,-3.3
CC(C)Oc1ccc(C(=O)NCCNC(=O)c2ccco2)cc1,5.9,2.1,1.1%,-0.9%,-94.4*
CC(C)(C)c1ccc(C(=O)NNc2ncnc3c2cnn3-c2ccccc2)cc1,x,x,13.9%,x,x
Cn1cccc1C(=O)Nc1nc(-c2ccccn2)cs1,-89.1*,-85.5*,u,1.2%,-11.4
CCc1nnc(SCC(=O)N2CCCc3ccccc32)nc1CC,4.7,-2.1,17.4%,1.3%,-2.4
Oc1ccccc1C=NCCN1CCN(CCN=Cc2ccccc2O)C1c1ccccc1O (stereo not drawn),-98.5*,-85.8*,x,4.4%,x
O=C(O)c1ccc2c(c1)C(=O)N([C@@H](Cc1ccc(O)cc1)C(=O)O)C2=O,x,x,-6.6%,x,-11.1
CCN(CC)c1ccc(N=Nc2ncn[nH]2)cc1,-73.9*,-68.8*,u,-2.7%,-5.2
CC1=CCC2C(=O)N(c3ccc(C(=O)Nc4ccccc4Cl)cc3)C(=O)C2C1 (stereo not drawn),-0.7,-3.6,6.1%,-0.2%,-81.9*
COc1ccc([C@]23Cc4cc(OC)c(OC)cc4C(O2)C2=C(CC(C)(C)CC2=O)O3)cc1,x,x,23.7%[9.22 µM],x,x
COc1ccc(C(=O)N/N=C/c2sc3ccccc3c2O)cc1,-65.2*,-74.3*,u,-6.9%,-13.9
COc1ccc(C2=Nn3c(nnc3-c3ccco3)SC2)cc1,-80.1*,-65.7*,u,-2.2%,5.2
Cc1c(C(=O)Nc2nc(-c3ccccn3)cs2)oc2ccccc12,-86.2*,-73.3*,9.4%,-12.6%,-19.8
Cc1ccc(-c2ccc(=O)n(CC(=O)NC(C)c3ccccc3)n2)cc1 (stereo not drawn),x,x,2.9%,x,x
CC1=NN(c2ccccc2)C(=O)C1N=Nc1ccccc1 (stereo not drawn),-18.4,-20.9,-0.7%,-12.8%,-8.4
CCOC(=O)/C=C/C(=O)Nc1ccc(-c2nnc3n2CCCCC3)cc1,-65.7*,-11.8,u,-0.5%,-4.5
O=C(CCSCc1ccccc1F)N1CCN(c2ccc(F)cc2)CC1,x,x,0.2%,x,x
O=C(Nc1cccc(Cl)c1Cl)c1ccc2c(c1)N(Cc1cccc(Cl)c1)C(=O)c1ccccc1S2=O (stereo not drawn),x,x,3.6%,x,x
CCc1n[nH]c(=S)n1/N=C/c1ccc(N(CC)CC)cc1,1.7,-11.9,11.2µM*,70.7%,-11.2
O=C(CSc1n[nH]c(-c2ccccn2)n1)Nc1ccc(F)cc1,-94.8*,u,1.8%,-0.2%,-10.4
